# The list is not random: actives were taken first. Their share in the collection is about 11%.
# BAZ2B block: qHTS Assay for Inhibitors of BAZ2B | hit rate 4.4% among 360,000 | Potency, µM (doses to about 114 µM), without a hit: top-dose activity change, negative = inhibition, actives largely listed as inhibitors | AlphaScreen BAZ2B-H3K14Ac peptide displacement | Bromodomain adjacent to zinc finger domain protein 2B (Homo sapiens), Q9UIF8; further: on the % scale 0 is the no-effect control and ±100 the full control effect; nearly all actives have a fitted effect of over 60% in size
#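 Compounds, titrated to a top concentration of 110 uM, were incubated 30 min at room temperature with preformed BAZ2B/acetyl-K14 H3 peptide complex (50 nM each). Proximity signal was measured by AlphaScreen after 20 min with beads.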
# L3MBTL1 block: qHTS Assay for the Inhibitors of L3MBTL1; Potency, µM (series often up to 57.1 µM), for inactives: at the highest dose activity, negative = inhibition, most hits filed as inhibitors; Lethal(3)malignant brain tumor-like protein 1 (Homo sapiens), Q9Y468; hit rate 0.66% among 230,000; AID 485360, 2010; AlphaScreen L3MBTL1–H3K9me1 peptide binding; further: on the % scale 0 is the no-effect control and ±100 the full control effect; nearly all actives have a fitted effect of over 60% in size
# Target sequence (Q9Y468 whole entry, looked up): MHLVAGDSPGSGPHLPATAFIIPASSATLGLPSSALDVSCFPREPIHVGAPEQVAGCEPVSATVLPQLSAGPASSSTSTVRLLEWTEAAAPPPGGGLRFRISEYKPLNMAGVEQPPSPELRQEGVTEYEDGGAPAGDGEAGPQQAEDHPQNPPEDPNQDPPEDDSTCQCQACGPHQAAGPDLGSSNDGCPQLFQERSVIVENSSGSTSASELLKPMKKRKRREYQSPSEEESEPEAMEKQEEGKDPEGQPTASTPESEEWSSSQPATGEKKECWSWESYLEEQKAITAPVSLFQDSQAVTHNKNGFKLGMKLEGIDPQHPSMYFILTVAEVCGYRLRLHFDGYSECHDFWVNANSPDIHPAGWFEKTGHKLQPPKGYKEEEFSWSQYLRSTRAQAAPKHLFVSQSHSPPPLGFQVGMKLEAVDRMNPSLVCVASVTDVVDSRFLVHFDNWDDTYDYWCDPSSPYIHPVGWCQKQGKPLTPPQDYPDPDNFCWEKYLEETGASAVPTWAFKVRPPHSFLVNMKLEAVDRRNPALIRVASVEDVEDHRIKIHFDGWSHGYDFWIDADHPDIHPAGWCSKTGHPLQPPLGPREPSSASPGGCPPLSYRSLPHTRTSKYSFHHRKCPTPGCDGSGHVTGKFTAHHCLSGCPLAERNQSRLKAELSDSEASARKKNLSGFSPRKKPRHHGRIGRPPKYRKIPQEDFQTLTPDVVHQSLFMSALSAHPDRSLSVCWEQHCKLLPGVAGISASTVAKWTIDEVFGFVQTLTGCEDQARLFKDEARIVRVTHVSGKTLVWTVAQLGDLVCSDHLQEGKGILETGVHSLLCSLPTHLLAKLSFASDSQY
#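 Displacement of a biotinylated histone H3(1-15) peptide monomethylated at Lys9 (75 nM) from L3MBTL1 (50 nM) was measured by AlphaScreen after a 30 min room-temperature compound incubation; cefsulodin titration served as intraplate control.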
# G9a block: qHTS Assay for Inhibitors of Histone Lysine Methyltransferase G9a. Histone-lysine N-methyltransferase EHMT2 (Homo sapiens), Q96KQ7. G9a H3K9 monomethylation, AlphaScreen, 2 h. Potency, µM (series often up to 102 µM), without a hit: at the top dose activity, negative = inhibition, hits mostly inhibitors. hit rate 8.8% among 350,000; further: on the % scale 0 is the no-effect control and ±100 the full control effect; nearly all actives have a fitted effect of over 75% in size
#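 Chemiluminescent proximity detection of H3K9 monomethylation, read after 10 min bead incubation in the dark. Reaction: 20 nM G9a, 500 nM biotin-H3K9 peptide, 20 uM SAM cofactor, 2 h, room temperature, following 15 min enzyme-compound preincubation.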
# JMJD2A Tudor inh: qHTS Assay for Inhibitors of JMJD2A-Tudor Domain; Lysine-specific demethylase 4A (Homo sapiens), O75164; AlphaScreen JMJD2A-Tudor / H3K4me3 peptide binding; Potency, µM (series often up to 114 µM), for the others: top-dose activity change, negative = inhibition, hits mostly inhibitors; hit rate 4.4% among 390,000; AID 504339, 2011; further: on the % scale 0 is the no-effect control and ±100 the full control effect; nearly all actives have a fitted effect of over 50% in size
# HP1b chromo inh: HTS for Inhibitors of HP1-beta Chromodomain Interactions with Methylated Histone Tails | Chromobox protein homolog 1 (Homo sapiens), P83916 | Potency, µM (doses to about 114 µM), without a hit: at the highest dose activity change, negative = inhibition, hits mostly inhibitors | hit rate 0.56% among 390,000 | AlphaScreen HP1-beta / biotin-H3K9me3 peptide binding; further: nearly all actives have a fitted effect of over 70% in size
#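 Compound inhibition of the preformed complex between 50 nM HP1-beta and 50 nM biotinylated H3K9me3 peptide was read by AlphaScreen. Buffer was PBS pH 7.4 with 0.01% Tween-20. Incubations ran 30 min at room temperature, with 10 ug/mL donor/acceptor beads.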
# Starred values were filed as active, the others as inactive; ? = inconclusive; . = no result given; [ ] = dose if it differs, or a comment. The call rests on the fitted dose curve; in most records, active means well fitted inhibition curve with a large enough effect; inconclusive means small, poorly fitted or top-dose-only effect; inactive means no such curve, though single readings can be large or run the other way. Potency means the concentration at half of the fitted maximal effect.
SMILES,BAZ2B block,L3MBTL1 block,G9a block,JMJD2A Tudor inh,HP1b chromo inh
COc1ccc(/C=c2\sc3nc(-c4ccccc4OC)nn3c2=O)c(OC)c1,-18%,4%,-6%[12.7 µM],89µM*,3%
CCN(c1ccc(NC(=O)COC(=O)CCc2cc(OC)c(OC)c(OC)c2)cc1)C(C)C,-38%,-20%,25µM*,?,?
COc1cccc(CN(C)C(=O)c2cccc(S(=O)(=O)N3CCN(Cc4ccccc4)CC3)c2)c1OC,?,-1%,-30%,-18%,15%
O=C(NNC(=O)C1C2CCCCC21)c1coc(=O)c(Br)c1 (centres undefined),?,.,45µM*,-22%,29%
Cc1cc(C)c2cc(CN(CCN3CCCC3)C(=O)Nc3ccc(F)cc3)c(=O)[nH]c2c1,-30%,-17%,?,-25%,8%
COc1ccc(NC2CCCN(C(=O)CCCn3cncn3)C2)cc1OC (centres undefined),-16%,.,8%,-12%,22%
O=C(NC(=S)Nc1ccc(S(=O)(=O)Nc2ncccn2)cc1)c1ccc(Br)cc1,-7%,10%,50µM*,-33%,?
C#CCOCCOCCOCCNc1nc(N2CCN(C(=O)[C@H](CCCCN)n3cc(CC(C)O)nn3)CC2)nc(N2CCN(C(=O)[C@H](Cc3ccc(O)cc3)n3cc(CCO)nn3)CC2)n1 (some centres undefined),.,.,.,-22%,14%
CCOC(=O)Cc1ccc(NC(=O)NCc2ccc3c(c2)CCN3C(=O)CC)cc1,0%,.,5%[59 µM],-11%,20%[57 µM]
CC1(Cn2ccnn2)[C@H](C(=O)O)N2C(=O)C[C@H]2S1(=O)=O (some centres undefined),.,.,22%[59 µM],.,.
COc1cc(C(=O)N2CCN(S(=O)(=O)c3ccc(Cl)cc3)CC2)ccc1OCC(=O)N1CCOCC1,.,.,.,-7%,66%
CCc1c(C)sc(NC(=O)C2CC2c2ccccc2)c1C(N)=O (centres undefined),-5%,-7%,14µM*,-31%,0%
Cc1cccc(NC(=O)C2CCCN(S(=O)(=O)c3c(C)n[nH]c3C)C2)c1 (centres undefined),.,.,29%[59 µM],-1%,52%
O=C1C(=Cc2cccn2-c2ccccc2)C(=O)c2ccccc21,?,-2%,3.5µM*,-29%,-11%
CCc1cccc(NC(=O)C(Cc2ccccc2)NS(=O)(=O)c2ccc3c(c2)oc(=O)n3C)c1 (centres undefined),10%,.,16%[59 µM],1%,68%
CCOC(=O)N/N=C/c1ccc(N2CCOCC2)s1,-4%,-5%,40µM*,-25%,0%
CSc1nsc(SC)c1C(=O)NCCNS(=O)(=O)c1ccc(C)cc1,50µM*,7%[11.4 µM],2.8µM*,-11%,30%
O=C(NCc1ccc(Cl)cc1)C(=O)NCC(c1ccc2c(c1)OCO2)N1CCOCC1 (centres undefined),1%,.,-1%[59 µM],-15%,17%[57 µM]
C/C(=N\N=C1\NC(=O)C(Cc2ccccc2)S1)c1ccccc1 (centres undefined),?,-6%,?,63µM*,?
CC(=O)Nc1cc(=O)c2cccnc2[nH]1,.,.,.,50µM*,2%
COc1ccc(OC)c(S(=O)(=O)Nc2cc3c(cc2N2CCCC2)n(C)c(=O)c(=O)n3C)c1,50µM*,.,10µM*,32µM*,7%
O=C(Cn1c(=O)c(CNc2ccccc2)cc2cc3c(cc21)OCCO3)Nc1ccccc1Cl,?,.,?,?,52%
NC(=S)Nc1cccc2cnccc12,-2%,9%,-7%[59 µM],-7%,25%
CCOC(=O)/C=C/COc1ccccc1[N+](=O)[O-],-17%,0%,-14%,-3%,34%
O=C(NC(=S)Nc1ccc(Cl)c(C(=O)O)c1)c1cccc(COc2ccccc2)c1,1%,.,4%,?,-18%
SMILES,BAZ2B block,L3MBTL1 block,G9a block,JMJD2A Tudor inh,HP1b chromo inh
CCSc1ncc(Cl)c(C(=O)Nc2nc3ccc(Cl)cc3s2)n1,3%,.,-1%[59 µM],1%,53%
OC[C@H]1O[C@@H](n2cnc3c(N[C@H]4C[C@H]5CC[C@@H]4C5)ncnc32)[C@H](O)[C@@H]1O,.,.,35%[59 µM],.,.
COc1cccc(N2C(=O)C3C(C2=O)C3(c2ccccc2)c2ccccc2)c1 (centres undefined),-15%,-15%,3%,-13%,9%
Cn1c(=O)c(=O)n(C)c2cc(N3CCOCC3)c(NS(=O)(=O)c3ccc(Br)cc3)cc21,?,.,35µM*,?,-4%
Cc1cccc(NC(=S)NN2CCN(C)CC2)c1,-21%,.,56µM*,10%,37%
CCn1ccc2c(OCC(=O)Nc3ccc(OC)cc3OC)cccc2c1=O,-11%,.,2%[59 µM],-9%,22%
CCOc1c(Br)cc(CNc2ccc(N3CCOCC3)cc2)cc1OC,25µM*,.,11µM*,50µM*,?
COc1ccc(NC(=S)NNC(=O)COc2ccc(Cl)cc2Cl)cc1,-30%,-4%,20µM*,?,-26%
O=C(Nc1ccc(N2CCOCC2)cc1)c1ccc2nc(-c3ccco3)c(-c3ccco3)nc2c1,-3%,-7%,?,-19%,38%
CN1CCN(C(=O)c2ccc3c(=O)n(Cc4ccc(Cl)cc4)c(=S)[nH]c3c2)CC1,-20%,3%,45µM*,-32%,25%
COc1cc(-c2noc(-c3ccc(NCC4CCCO4)c([N+](=O)[O-])c3)n2)cc(OC)c1OC (centres undefined),-12%,.,6%[59 µM],-20%,35%
CC1CCC(NC(=O)CN2C(=O)C3CCCN3c3ncc(Cl)cc32)CC1 (centres undefined),6%,5%,?,.,.
COCCN(C(=O)CSc1nc(-c2ccccc2)cn1N)c1c(N)n(Cc2ccccc2)c(=O)[nH]c1=O,-2%,-11%,8.9µM*,-24%,33%
Cc1ccc2nc3c(c(N)c2c1)CCN3c1ccccc1,56µM*,-3%,18µM*,0.79µM*,?
CSCCC(NS(=O)(=O)c1ccc2c(c1)oc(=O)n2C)C(=O)NCc1ccc(Cl)cc1 (centres undefined),8%,.,-18%[59 µM],-8%,15%
Cc1ccccc1-n1c(-c2ccc(Br)o2)n[nH]c1=S,.,.,.,25µM*,21%
CCOC(=O)c1sc(NS(=O)(=O)c2ccc(C)cc2)nc1C,?,-1%,50µM*,-7%,39%
COc1ccc(C2=NO[C@@H]3C(=O)N(c4ccc(C)cc4C)C(=O)[C@H]23)cc1OC,-3%,5%,13µM*,?,57%
CC(C)CC(=O)N1CCN(Cc2ccc3ccccc3c2)CC1,?,3%[2.29 µM],-3%[0.501 µM],25µM*,?
CNS(=O)(=O)c1cccc(C(=O)OC2CCCCC2=O)c1 (centres undefined),-1%,-7%,13µM*,-2%,14%
CCn1cc2nc(SCC(=O)Nc3cc(OC)cc(OC)c3)n(Cc3ccc(Cl)cc3)c(=O)c2n1,-1%,.,-4%[59 µM],-14%,43%

# High-throughput results as filed in PubChem BioAssay.
